Laboratory results reported in the supplement of paper PMC6555819.

Assays:
Assay in all cases: PBM binding z-score (relative to random genomic background probes); higher = stronger binding; sequences stand for … in GC…GCGATTGACAGCGTAGAATGAAGG
[1] = test system: FXR:RXRa (NR concentration 270 nM, RXRa partner concentration 90 nM)
Outline: (§1)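 Binding z-scores were set against random background probes. The data came from custom Agilent 4×180K protein-binding microarrays carrying double-stranded probes with 34-nt variable regions, incubated 1 h with ligand-free nuclear receptor dimers. Partner-specific antibodies detected binding, and scanned fluorescence was regression-normalized.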

[2] = test system: LXRa:RXRa (NR concentration 270 nM, RXRa partner concentration 90 nM)
Outline: as §1

[3] = test system: LXRa homodimer (NR concentration 270 nM)
Outline: as §1

[4] = test system: LXRb:RXRa (NR concentration 270 nM, RXRa partner concentration 90 nM)
Outline: as §1

[5] = test system: LXRb homodimer (NR concentration 270 nM)
Outline: as §1

[6] = test system: PPARa:RXRa (NR concentration 270 nM, RXRa partner concentration 90 nM)
Outline: as §1

[7] = test system: PPARg:RXRa (NR concentration 180 nM, RXRa partner concentration 90 nM)
Outline: as §1

[8] = test system: PPARg:RXRa 270nM:90nM, anti-RXR (NR concentration 270 nM, RXRa partner concentration 90 nM)
Outline: as §1

[9] = test system: PPARg:RXRa 30nM:10nM, anti-RXR (NR concentration 30 nM, RXRa partner concentration 10 nM)
Outline: as §1

[10] = test system: PPARg:RXRa 90nM:30nM, anti-RXR (NR concentration 90 nM, RXRa partner concentration 30 nM)
Outline: as §1

[11] = test system: PPARg:RXRa DBDmut IVT, anti-RXR (DBD mutation: RXRa K156A/R161A, NR concentration 270 nM, RXRa partner concentration 90 nM)
Outline: as §1

[12] = test system: PPARg:RXRa IVT, anti-PPARg (NR concentration 270 nM, RXRa partner concentration 90 nM)
Outline: as §1

[13] = test system: PPARg DBDmut:RXRa IVT, anti-PPARg (DBD mutation: PPARg1 K132A/R137A, NR concentration 270 nM, RXRa partner concentration 90 nM)
Outline: as §1

[14] = test system: PPARg DBDmut IVT, anti-PPARg (DBD mutation: PPARg1 K132A/R137A, NR concentration 270 nM)
Outline: as §1

[15] = test system: PPARg homodimer (NR concentration 180 nM)
Outline: as §1

[16] = test system: PXR:RXRa (NR concentration 270 nM, RXRa partner concentration 90 nM)
Outline: as §1

[17] = test system: PXR homodimer (NR concentration 270 nM)
Outline: as §1

[18] = test system: RARa:RXR (NR concentration 270 nM, RXRa partner concentration 90 nM)
Outline: as §1

[19] = test system: RARa homodimer (NR concentration 270 nM)
Outline: as §1

[20] = test system: RARb:RXRa (NR concentration 270 nM, RXRa partner concentration 90 nM)
Outline: as §1

Sequence	PBM binding z-score [1]	PBM binding z-score [2]	PBM binding z-score [3]	PBM binding z-score [4]	PBM binding z-score [5]	PBM binding z-score [6]	PBM binding z-score [7]	PBM binding z-score [8]	PBM binding z-score [9]	PBM binding z-score [10]	PBM binding z-score [11]	PBM binding z-score [12]	PBM binding z-score [13]	PBM binding z-score [14]	PBM binding z-score [15]	PBM binding z-score [16]	PBM binding z-score [17]	PBM binding z-score [18]	PBM binding z-score [19]	PBM binding z-score [20]
TCATATAGGTAAAAGGTAAAAGTCGGTGTGGTAA	1.72	1.53	0.146	1.47	0.114	4.59	7.89	7.76	7.87	8.16	5.05	4.32	0.348	1.01	1.81	1.39	0.507	1.78	2.04	0.854
GGAACGAGGGCATTGGAGTTGATAGCATGGCGAT	0.624	1.25	-0.304	-0.0971	-0.75	1.36	0.831	0.611	-0.313	-0.0775	3.13	1.96	-0.193	-0.133	0.272	2.48	0.836	0.409	-0.598	1.72
ATACCAAGGTGATCGGGAGGTCGTTGATACTAAC	1.36	0.921	0.848	1.34	0.329	1.55	0.591	0.404	0.193	0.12	0.345	1.15	0.229	0.179	1.3	2.92	1.26	2.08	0.622	1.31
GCTTGTAGATCAAGGTTAAGAACGACTAAGCTAA	0.0945	0.622	-0.347	0.349	-0.704	1.59	1.12	2.18	0.429	1.44	1.08	1.15	0.637	-0.445	0.356	0.364	-0.0676	0.827	0.211	0.716
CAAACTAGGTCAAGAGGTCCAAGTCCGCTTCCCG	3.7	2.26	0.265	1.6	0.102	4.52	7.57	6.68	4.65	6.56	8.55	8.32	1.57	0.903	1.86	1.58	0.285	2.21	0.1	4.02
GCTTGTAGATCACGGTTAAGAAAGACTAAGCTAA	-0.132	-0.33	-0.625	-0.369	-0.584	-0.169	-0.118	-0.0332	-0.114	0.156	2.32	1.04	-0.32	-0.283	0.0431	-0.49	-0.193	-0.247	0.0308	-0.178
TCTAGTTGGTCAAAGGTCACACTCTCGAAATGCG	5.93	5.66	3.78	5.32	1.9	6.47	11.1	9.87	10.5	10.6	3.65	6.05	1.12	1.37	5.48	5.85	1.74	7.41	3.43	4.92
ATCGAAAGGTCGTGCGGTGAGTATACAGAAAGGC	5.34	4.25	0.222	3.12	1.5	4.84	3.25	3.58	1.04	2.23	0.148	1.68	0.719	0.4	3.06	3.2	0.322	3.75	0.484	3.7
TCTAGTTGGTCACGGAGGTCACATACGACGGGTA	3.08	3.35	2.47	3.46	0.637	3.93	3.1	3.94	3.8	3.63	2.69	4.21	1.22	1.14	2.46	4.38	1.7	4.13	1.16	3.84
CAAACTAGGTCAAAGTTCAAAGTCGAGCCAACCA	7.56	6.56	5.94	5.99	2.08	7.43	13.3	10.7	12.3	12.8	8.26	8.92	2.7	3.37	3.22	6.38	5.12	7.88	1.43	5.27
GCGACTGGGGCATCAGCAGGTCACCATAACTTAA	0.886	1.37	0.749	2.27	-0.977	2.79	2.16	2.13	0.0296	1.03	4	4.06	-0.0316	-0.625	2.67	2.2	0.0166	3.04	0.0286	2.53
CCAGACAGGGGAGAAGGTAACTCAGCCTCGATTA	-0.354	-0.331	-0.147	-0.0664	-0.72	-0.0873	0.239	0.0493	-0.552	0.0211	0.0282	-0.359	-0.398	-1.2	0.413	-0.427	-0.0553	-0.353	0.21	-0.286
TCTTGTAGATCAAGCAGGTCAAGAAAGCCTGAGT	0.916	1.2	0.357	1.67	-0.193	2.29	0.0976	1.6	2.11	2.16	1.73	1.75	0.414	-0.0194	0.82	1.7	0.497	1.91	0.192	1.79
ACTAGTTGGTCAGCTGAGGTTACACACAATTCGG	1.56	0.761	0.139	1.29	0.188	1.42	0.989	0.496	0.134	0.586	1.4	1.58	0.987	0.803	1.09	2.46	0.19	1.64	-0.138	1.73
CGTCCAAGGTCATAGGAGGTCTGTGAAGACAGAT	7.54	5.3	0.925	4.01	0.481	5.64	4.98	5.2	1.89	3.88	2.76	3.51	0.436	0.0298	2.07	4.86	1.09	4.27	0.26	5.05
